PubChem BioAssay AID652065 (The Scripps Research Institute Molecular Screening Center, 2013)
The campaign covered roughly 4,300 compounds. About 3,000 (70%) were called active.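 How the source made its calls: active means inhibition above a per-plate cutoff, the mean inhibition of sample wells plus 3 SD (cut at about 35% in these data); inactive means the rest.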 The set was probably picked from earlier hits. Only a sample is shown.

Experiment: small molecules binding CAG repeat RNA – biochemical, fluorescence, confirmation (AID 652065);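 further: loss of TO-PRO-1 fluorescence as compound displaces dye from 1x1 AA loop RNA; 0% = DMSO only wells and 100% = 100 µM mitoxantrone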
Details: r(CAG) RNA repeat, TO-PRO-1 dye displacement fluorescence; at 3 µM; stronger effect = higher value

inhibition, inactive:
C=CCSc1nsc(NC(=O)Nc2cccc(C(C)=O)c2)n1 34.4%
O=C(N/N=C/c1cccnc1)c1cc2ccccc2cc1O 9.03%
O=C(Nc1ccc(S(=O)(=O)Nc2nccs2)cc1)c1cccc(S(=O)(=O)N2CCOCC2)c1 20.8%
COc1ccc(S(=O)(=O)NC(=O)C2(C)CCN2C(=O)c2ccccc2CCc2ccccc2)cc1 (stereo unspecified) 34%
CC(=O)N(c1ccc2oc(=O)sc2c1)S(=O)(=O)c1ccc(C)cc1 5.58%
NS(=O)(=O)c1ccc(N=Nc2c(O)[nH]c3ccc(Br)cc23)cc1 18.8%
Cc1ccc(S(=O)(=O)NCCC(c2ccccc2)c2ccccc2)cc1C(=O)O 28%
CCSc1nsc(NC(=O)Nc2cccc(C(C)=O)c2)n1 26.3%
COc1ccc(C(N)c2csc(NC(=O)Nc3cccc(C(F)(F)F)c3)n2)cc1 (stereo unspecified) 25.6%
CCOc1ccc(C(=O)Nc2ccc(S(=O)(=O)Nc3cc(C)on3)cc2)cc1 23.1%
Cc1cc2nc(-c3ccco3)c(Cc3cccc(F)c3)n2c(C)c1Br 30.1%
Cc1ccccc1-n1c(SCC(=O)Nc2cccc3ccccc23)nc(O)cc1=O 14.2%
CCOC(=O)c1csc(NC(=O)Nc2cccc(OC)c2)n1 29.9%
COc1ccc(OC)c(NC(=O)CSc2nc(-c3ccccc3)cc(=O)[nH]2)c1 24.5%
Cc1ccc(-n2ncc3c(Nc4cccc(C(=O)O)c4)ncnc32)cc1 23.1%
CC(C)=CCCC1(C)C=Cc2c(ccc3c2[nH]c2cc(O)c(C)cc23)O1 (stereo unspecified) 30.6%
O=C(Nc1ccccc1)Nc1nc2ccccc2s1 13.2%

inhibition, active:
CCOC(=O)c1c(NC(=O)C2CC=CCC2C(=O)O)sc(C)c1CC (stereo unspecified) 37.1%
CC(Oc1ccc2c(-c3ccccc3)cc(=O)oc2c1)C(=O)NC(Cc1c[nH]c2ccccc12)C(=O)O (stereo unspecified) 62.4%
COc1ccc(/C=C/C(=O)c2ccc(NS(=O)(=O)c3ccc(C)cc3)cc2)cc1O 54.9%
Cc1ccc(S(=O)(=O)N2[C@@H](c3ccccc3F)C(C(=O)O)=CC[C@H]2c2ccc(Cl)cc2)cc1 64.8%
CC1(C(=O)NS(=O)(=O)Cc2cccc(Cl)c2)CCN1C(=O)Cc1ccc(Cl)cc1Cl (stereo unspecified) 78.9%
CC1(C(=O)NS(=O)(=O)c2ccc(C#N)cc2)CCN1C(=O)c1ccc(C2CCCCC2)cc1 (stereo unspecified) 51.7%
O=S(=O)(Nc1ccc(O)c2ccccc12)c1ccc(OC(F)(F)F)cc1 52.9%
Cc1cc(C)cc(OCC(=O)Nc2cc(NC(=O)COc3cc(C)cc(C)c3)cc(C(=O)O)c2)c1 78.6%
C[C@H]([C@@H](O)[C@@H](O)[C@@H](C)C(C)(C)C)[C@H]1CC[C@H]2C3CC[C@H]4C[C@H](OS(=O)(=O)O)[C@@H](OS(=O)(=O)O)C[C@]4(C)[C@H]3CC[C@]12C (stereo partly specified) 87.8%
O=C(COc1ccc([N+](=O)[O-])cc1)Nc1cccc(C(=O)Nc2ccccc2C(=O)O)c1 62.4%
CC(C)c1ccc(CC(=O)N2CCC2(C)C(=O)NS(=O)(=O)c2ccc(C(C)(C)C)cc2)cc1 (stereo unspecified) 70.7%
Cc1cc(C(=O)N/N=C/c2ccc(O)c([N+](=O)[O-])c2)c(C)n1-c1ccc(F)cc1 42.6%
COc1ccc(-c2cc(=O)oc3cc(OCC(=O)N[C@@H](Cc4c[nH]c5ccccc45)C(=O)O)ccc23)cc1 65.3%
O=C(O)c1ccc2c(c1)C(=O)N(c1ccc(/C=C/C(=O)c3ccccc3)cc1)C2=O 65.3%
Cc1ccc(C(C)C)c(OCCSc2nc3ccccc3n2CC(=O)O)c1 50.3%
O=C(Nc1ccc(S(=O)(=O)Nc2nccs2)cc1)c1cc(-c2ccncc2)nc2ccccc12 65.2%
CC[C@@H](C)[C@H](NC(=O)CCc1c(C)c2cc3c4c(oc3c(C)c2oc1=O)CCCC4)C(=O)O 52.4%
Cc1ccc(SC(CC(=O)c2ccc(C(C)(C)C)cc2)C(=O)O)cc1 (stereo unspecified) 44.7%
Cc1ccccc1S(=O)(=O)N1[C@@H](c2cccc(Cl)c2)C(C(=O)O)=CC[C@H]1c1ccc(Cl)cc1 83.1%
CCCc1ccc(OCC(=O)NNC(=S)NC(=O)c2ccco2)cc1 56.7%
N#Cc1c(NC(=O)C2CC(Cl)=CCC2C(=O)O)sc2c1CCCCC2 (stereo unspecified) 38%
COc1cc(NC(=O)c2ccccc2NS(=O)(=O)c2ccc(Cl)s2)cc(OC)c1 82%
O=[N+]([O-])c1cc(Cl)cc(/C=N/NC(=S)Nc2cc(S(=O)(=O)N3CCOCC3)ccc2Cl)c1O 95.4%
COc1ccc(Br)cc1/C=N/Nc1ccc(S(=O)(=O)Nc2ccccc2C(=O)O)cc1[N+](=O)[O-] 93.4%
COc1ccc(NS(=O)(=O)c2cc(C(=O)Nc3ccccc3C(=O)O)ccc2C)cc1 52%
COCCNC(=O)Nc1ccc2nc(-c3ccco3)c(-c3ccco3)nc2c1 61.6%
Cc1ccc(-c2csc(C(C#N)=C(O)CN3CCN(C(=O)c4ccco4)CC3)n2)cc1 60.2%
Cc1ccc(CSc2nc(-c3ccccc3)c(C#N)c(=O)[nH]2)cc1 66.6%
Cc1ccc(/C=C/C(=O)Nc2ccc([N+](=O)[O-])c(NC(=O)/C=C/c3ccc(C)o3)c2)o1 47.7%
COc1ccc(NS(=O)(=O)c2cc(NC(=O)CC(=O)c3ccc([N+](=O)[O-])cc3)ccc2C)cc1 44.4%
CCOc1ccc(-n2c(SCC(=O)Nc3cc(C(=O)O)ccc3Cl)nc3ccccc3c2=O)cc1 52.9%
CCOc1ccc(-n2c(O)c(/C=N/Nc3nnc(C)c(=O)[nH]3)c3ccccc3c2=O)cc1 52.6%
Fc1cccc(Cc2c(-c3cccc(Cl)c3)nc3ccc(Br)cn23)c1 40.3%
Cc1ccc(C(=O)/C=C/Nc2ccc(S(=O)(=O)Nc3onc(C)c3C)cc2)cc1 62.5%
